# Source: PubChem BioAssay
# The source made the active and inactive calls. Unless noted, how the calls were made is not given here.
# Experiments:
# [1] = test system: Wnt5a (protein binding on small-molecule microarray); experiment: Wnt5a binders on small-molecule microarray, primary screen, biophysical, 635/667 nm fluorescence (AID 1142); settings: 635 nm fluorescence, higher = more signal;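 further: fluorescence read at 667 nm with signal to noise per printed feature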
# [2] = cell viability in Huh7 cells, primary screen, cytotoxicity control for HCV replication inhibitor project, CellTiter-Glo luminescence, basal, 48 h (AID 1143); settings: Huh7 HCV replicon, higher = more signal, called active from +8 up or from −8 down;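 further: Huh7 hepatoma cells carrying a hepatitis C replication reporter with no stimulus; test concentration not given here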
# [3] = P. aeruginosa biofilm formation inhibitors, primary screen, PAO1 strain, BacTiter-Glo luminescence, LB-PBS (AID 1144); settings: 12 h, higher = more signal
# [4] = CREB reporter modulators without forskolin, primary screen, cell-based, PC12, CRE-LacZ reporter, unstimulated (AID 1145); settings: no forskolin, luminescence, 4.5 h, higher = more signal, called active from +8 up or from −8 down
# [5] = CREB reporter modulators under forskolin, primary screen, cell-based, PC12, CRE-LacZ reporter, forskolin-stimulated (AID 1146); settings: luminescence, 4.5 h, higher = more signal, called active from +8 up or from −8 down;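 further: PC12 cells with 6xCRE LacZ reporter stimulated by forskolin 10 µM; beta-galactosidase reporter signal reflecting CREB driven transcription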
# [6] = target: Streptavidin (Streptomyces avidinii) (UniProt P22629); experiment: streptavidin binders on small-molecule microarray, primary screen, artefact control for SMM compound annotation, biophysical, 635/667 nm fluorescence (AID 1147); settings: streptavidin binding, higher = more signal;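 further: signal reflects streptavidin binding to arrayed compounds as a control protein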
# Chain of Streptavidin (Streptomyces avidinii) (P22629 whole entry, looked up): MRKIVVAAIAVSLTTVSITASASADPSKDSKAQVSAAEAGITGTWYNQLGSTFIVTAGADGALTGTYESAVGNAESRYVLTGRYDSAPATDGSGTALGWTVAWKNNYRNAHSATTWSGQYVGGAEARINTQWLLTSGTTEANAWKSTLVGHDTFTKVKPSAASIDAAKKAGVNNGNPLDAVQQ
# [7] = small-molecule binders of probe aInhba, primary screen, biochemical, small-molecule microarray, 635/667 nm fluorescence (AID 1148); settings: higher = more signal;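 further: score merges 667nm spot fluorescence with signal-to-noise for antibody binding to printed compounds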
# Torsin-1A (Homo sapiens) [8] = target: Torsin-1A (Homo sapiens) (UniProt O14656); experiment: torsin A binders from cell lysate, primary screen, small-molecule microarray, wild-type, 635/667 nm (AID 1149); settings: COS7 hTOR1A-WT lysate, 635 nm fluorescence, higher = more signal
# Chain of Torsin-1A (Homo sapiens) (O14656 whole entry, looked up): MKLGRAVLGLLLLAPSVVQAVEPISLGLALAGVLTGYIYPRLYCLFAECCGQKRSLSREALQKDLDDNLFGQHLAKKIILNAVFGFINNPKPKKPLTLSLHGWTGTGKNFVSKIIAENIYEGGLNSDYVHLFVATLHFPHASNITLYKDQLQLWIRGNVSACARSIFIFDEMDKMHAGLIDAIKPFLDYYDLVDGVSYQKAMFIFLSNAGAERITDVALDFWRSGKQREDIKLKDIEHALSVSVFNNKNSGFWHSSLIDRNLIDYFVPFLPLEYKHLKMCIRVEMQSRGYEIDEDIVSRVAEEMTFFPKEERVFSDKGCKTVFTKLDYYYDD
# Torsin-1A (Homo sapiens) [9] = target: Torsin-1A (Homo sapiens) (UniProt O14656); experiment: small-molecule binders of mutant TOR1A in lysate, primary screen, cell lysate, small-molecule microarray, COS7 lysate, 635/667 nm fluorescence (AID 1150); settings: COS7 hTOR1A mutant lysate, 635 nm fluorescence, higher = more signal;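 further: score pools 667 nm emission and signal to noise measuring lysate protein binding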
# [10] = test system: Sonic hedgehog protein (Shh); experiment: small-molecule binders of Shh protein, primary screen, biochemical, small-molecule microarray, 635/667 nm fluorescence (AID 1151); settings: small-molecule microarray binding, 635 nm fluorescence; higher = more signal;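 further: Shh protein binding to compounds spotted on small-molecule microarray slides; score combines spot fluorescence intensity with signal-to-noise across triplicate slides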
SMILES,composite z-score [1],z-score [2],z-score [3],z-score [4],z-score [5],composite z-score [6],composite z-score [7],composite z-score (Torsin-1A (Homo sapiens) [8]),composite z-score (Torsin-1A (Homo sapiens) [9]),composite z-score [10]
CCOC(=O)C[C@H]1[C@H](OC(=O)c2ccc(C(=O)c3ccccc3)cc2)[C@@H](NC(=O)C2CCCCC2)c2cc(OCCCO)ccc2N1C(=O)c1ccccc1,0.177,-0.361 (inactive),0.441 (inactive),2.06 (inactive),-0.0298 (inactive),0.767,0.58,0.342,0.358,1.31
COc1ccc([Si](C)(C)[C@@H]2[C@@H](CCn3cc([C@H](O)c4ccccc4)nn3)O[C@]3(C(=O)N(Cc4cccc(N5CCOC5=O)c4)c4ccccc43)[C@H]2C)cc1,-0.105,-1.08 (inactive),-1.69 (inactive),0.134 (inactive),-1.36 (inactive),-0.469,-0.292,-0.568,-0.668,-0.98
CCOC(=O)C1=C[C@@H](C(C)C)N(S(=O)(=O)c2ccc(C)cc2)[C@H]1c1ccc(C(C)C)cc1,0.336,-3.48 (inactive),-0.228 (inactive),-0.676 (inactive),0.359 (inactive),1.58,-0.121,1.05,0.644,0.31
CCCC[C@@H]1C[C@H]1[C@@H](NC(=O)c1ccc(-c2ccccc2)cc1)c1ccc(-c2ccccc2)cc1,0.198,-2.94 (inactive),0.0911 (inactive),0.394 (inactive),1.7 (inactive),0.305,0.0111,0.0287,-0.0963,2.02
CC1=C2[C@@H](CCc3ccccc3)OB(O)C[C@@H]2n2c(=O)n(-c3ccccc3)c(=O)n2C1,0.207,-0.382 (inactive),0.909 (inactive),0.402 (inactive),-0.826 (inactive),0.156,-0.0405,0.0316,0.111,0.724
Cc1ccc(S[C@]2(C(=O)NC3CC3)CC(=O)N(C3CCCCC3)[C@@H]2c2ccc(CO)cc2I)cc1,0.136,-3.4 (inactive),-0.128 (inactive),0.362 (inactive),0.681 (inactive),0.936,-0.0375,0.254,0.582,1.77
[N-]=[N+]=NCc1ccccc1C[C@]1(C(=O)O)N=C(c2ccc(OCCCO)cc2)O[C@H]1c1ccccc1,0.0352,-0.881 (inactive),-0.556 (inactive),-0.79 (inactive),2.11 (inactive),0.807,0.0566,1.8,1.99,-0.474
NCCCCCCNC(=O)[C@H]1C[C@H]2C(=O)NCC(=O)N2[C@H]1c1cccc(OCCO)c1,0.363,0.0443 (inactive),0.0567 (inactive),-0.675 (inactive),-0.405 (inactive),0.485,-0.128,1.16,0.872,1.61
CCOC(=O)C[C@H]1[C@H](OC(=O)c2ccccc2-c2ccccc2)[C@@H](NC(=O)c2ccc3ccccc3c2)c2cc(OCCCO)ccc2N1C(=O)c1ccc2ccccc2n1,0.0952,0.0364 (inactive),-0.756 (inactive),0.311 (inactive),0.429 (inactive),0.162,-0.0087,0.335,0.0486,0.575
C=C[C@@H](COC(C)=O)N(Cc1ccccc1[N+](=O)[O-])S(=O)(=O)c1ccc(Br)cc1,0.521,-4.76 (inactive),-1.65 (inactive),-0.0108 (inactive),-1.41 (inactive),1.16,-0.104,0.55,1.58,1.97
C=C(C(=O)CC[C@H](OC(C)=O)c1ccc(OCCO)cc1)C(C)C,0.35,-8.04 (active),-0.28 (inactive),1.63 (inactive),0.655 (inactive),0.934,-0.125,0.612,0.909,2.13
Cc1ccc([C@H]2[C@H](C(=O)O)[C@H](Sc3ccccc3)[C@@H](C(C)C)N2S(=O)(=O)c2ccc(C)cc2)cc1,0.378,-2.04 (inactive),0.766 (inactive),-0.676 (inactive),-0.728 (inactive),0.93,-0.231,0.495,0.612,-0.861
C=CC(COC(C)=O)NS(=O)(=O)c1ccc(Br)cc1 (stereo not given),0.136,0.0481 (inactive),0.465 (inactive),2.39 (inactive),1.33 (inactive),0.923,-0.105,0.211,0.385,0.948
CC(C)N1C(=O)c2ccccc2[C@@H](C(=O)NCCCN(C)C)[C@@H]1c1ccc(CO)cc1,-0.0882,-0.921 (inactive),-0.282 (inactive),-0.116 (inactive),-0.0135 (inactive),-0.418,0.0633,-0.0795,-0.0729,-0.589
Cc1ccc(S[C@]2(C(=O)NCc3ccccc3)CC(=O)N(Cc3ccccc3Cl)[C@@H]2c2ccc(CO)cc2I)cc1,-0.657,-1.68 (inactive),-1.12 (inactive),-0.258 (inactive),1.72 (inactive),-0.15,-0.0963,-2.03,-1.65,0.262
COCCOC(=O)N1C(=O)[C@@]2(c3cc(C#Cc4ccc(OC)cc4)ccc31)[C@H](C(=O)N1CCN(c3ncccn3)CC1)[C@H]1C(=O)O[C@H](c3ccccc3)[C@H](c3ccccc3)N1[C@@H]2c1ccc(O)cc1,-0.0081,-3.61 (inactive),-1.03 (inactive),-0.191 (inactive),0.0921 (inactive),-0.0988,-0.0762,0.561,-0.007,0.736
COC(=O)[C@@]1(Cc2ccccc2)[C@H]2c3cc(C(=O)N4CCCC4)n(Cc4ccc(C)o4)c3C[C@H]2CN1C(=O)c1ccccc1,-0.135,-2.17 (inactive),-0.544 (inactive),0.962 (inactive),1.16 (inactive),1.15,0.181,0.0769,0.537,-0.21
COC(=O)C[C@H]1O[C@]2(C(=O)N(Cc3ccccc3)c3ccc(NC(C)=O)cc32)[C@@H](C)[C@@H]1[Si](C)(C)c1ccc(OC)cc1,0.0998,-0.796 (inactive),0.695 (inactive),1.84 (inactive),-0.792 (inactive),0.174,-0.251,-0.0471,0.033,0.978
O=C1OCCC/C=C\[C@H]2OC34C=CCN(Cn5nnc6ccccc65)C(=O)[C@H]3N(CCCCCO)C(=O)[C@@H]4C12 (stereo not given in full),-0.883,-0.19 (inactive),-0.477 (inactive),-0.35 (inactive),-0.26 (inactive),-1.21,-0.0762,-2.35,-0.736,0.436
COC(=O)C[C@@H]1C[C@H](C)[C@]2(O1)C(=O)N(Cc1ccccc1)c1ccc(NC(C)=O)cc12,0.739,-0.578 (inactive),0.347 (inactive),3.56 (inactive),-0.47 (inactive),-0.101,-0.128,0.0771,0.362,0.034
O=C1O[C@H](c2ccccc2)[C@H](c2ccccc2)N2[C@H]1[C@@H](C(=O)O)[C@]1(C(=O)Nc3ccc(C#CC4=CCCCC4)cc31)[C@H]2c1ccc(OCCO)cc1,1.04,-1.89 (inactive),-1.37 (inactive),0.0816 (inactive),3.42 (inactive),1.22,0.201,0.586,1.16,1.09
CCCN1C(=O)[C@@]2(CCC(=O)OC(C)(C)C)N=C(c3ccc(OCCCO)cc3)O[C@H]2c2ccccc21,0.399,-4.47 (inactive),-1.36 (inactive),1.46 (inactive),-1.6 (inactive),0.0808,0.0319,-0.0821,0.408,1.5
O=C1OCCC=C[C@H]2OC34C=CCN(Cc5ccccc5)C(=O)[C@H]3N(CCCCCO)C(=O)[C@@H]4C12 (stereo not given in full),-0.733,0.409 (inactive),-1.86 (inactive),-0.216 (inactive),-0.732 (inactive),-0.636,-0.128,2.82,2.07,-0.211
COCCOC(=O)N1C(=O)[C@@]2(c3cc(C#CCCO)ccc31)[C@H](c1ccc(O)cc1)N1[C@H](c3ccccc3)[C@H](c3ccccc3)OC(=O)[C@H]1[C@@H]2C(N)=O,0.453,-0.209 (inactive),0.393 (inactive),0.48 (inactive),0.73 (inactive),-0.656,0.0388,0.553,0.883,0.493
[N-]=[N+]=Nc1ccccc1[C@H]1OC(c2ccc(OCCCO)cc2)=N[C@@]1(CCS(=O)(=O)c1ccccc1)C(=O)O,0.296,-1.06 (inactive),0.713 (inactive),1.29 (inactive),-0.197 (inactive),0.433,0.0516,-0.363,1.13,-0.721
COc1ccc(C#Cc2ccc3c(c2)[C@]2(C(=O)N3)[C@H](c3ccc(O)cc3)N3[C@H](c4ccccc4)[C@H](c4ccccc4)OC(=O)[C@H]3[C@@H]2C(=O)NC[C@H](O)c2ccccc2)cc1,0.365,-3.5 (inactive),-0.654 (inactive),-0.0246 (inactive),-1.12 (inactive),0.153,-0.0606,0.215,0.488,1.05
CC(C)c1ccc(NN2C(C(O)c3ccc(N(C)C)cc3)C=CC3C(=O)N(c4ccccc4)C(=O)C32)cc1 (stereo not given),0.125,-1.1 (inactive),-0.666 (inactive),-0.133 (inactive),0.856 (inactive),1.76,0.268,0.074,0.658,-0.0206
COCCOC(=O)N1C(=O)[C@@]2(c3cc(C#CCNC(N)=O)ccc31)[C@H](C(=O)N1CCc3cc(OC)c(OC)cc3C1)[C@H]1C(=O)O[C@H](c3ccccc3)[C@H](c3ccccc3)N1[C@@H]2c1ccc(OCCO)cc1,0.506,-0.352 (inactive),-1.42 (inactive),-1.56 (inactive),-0.549 (inactive),0.287,-0.418,-0.136,0.237,1.95
